Key:
Assay in all cases: log2 ratio of Biotin-Ahx-Ub-VS probe labelling (fragment/DMSO); higher = less target engagement (more negative = stronger competition), active = hit call of the paper (q ≤ 0.05, log2 ratio ≤ -1)
Conditions in all cases: compound concentration: 200 uM; treatment time: 3 h
ALG13 = biological target: T1, ALG13 (UniProt Q9NP73)
T1 sequence (whole entry): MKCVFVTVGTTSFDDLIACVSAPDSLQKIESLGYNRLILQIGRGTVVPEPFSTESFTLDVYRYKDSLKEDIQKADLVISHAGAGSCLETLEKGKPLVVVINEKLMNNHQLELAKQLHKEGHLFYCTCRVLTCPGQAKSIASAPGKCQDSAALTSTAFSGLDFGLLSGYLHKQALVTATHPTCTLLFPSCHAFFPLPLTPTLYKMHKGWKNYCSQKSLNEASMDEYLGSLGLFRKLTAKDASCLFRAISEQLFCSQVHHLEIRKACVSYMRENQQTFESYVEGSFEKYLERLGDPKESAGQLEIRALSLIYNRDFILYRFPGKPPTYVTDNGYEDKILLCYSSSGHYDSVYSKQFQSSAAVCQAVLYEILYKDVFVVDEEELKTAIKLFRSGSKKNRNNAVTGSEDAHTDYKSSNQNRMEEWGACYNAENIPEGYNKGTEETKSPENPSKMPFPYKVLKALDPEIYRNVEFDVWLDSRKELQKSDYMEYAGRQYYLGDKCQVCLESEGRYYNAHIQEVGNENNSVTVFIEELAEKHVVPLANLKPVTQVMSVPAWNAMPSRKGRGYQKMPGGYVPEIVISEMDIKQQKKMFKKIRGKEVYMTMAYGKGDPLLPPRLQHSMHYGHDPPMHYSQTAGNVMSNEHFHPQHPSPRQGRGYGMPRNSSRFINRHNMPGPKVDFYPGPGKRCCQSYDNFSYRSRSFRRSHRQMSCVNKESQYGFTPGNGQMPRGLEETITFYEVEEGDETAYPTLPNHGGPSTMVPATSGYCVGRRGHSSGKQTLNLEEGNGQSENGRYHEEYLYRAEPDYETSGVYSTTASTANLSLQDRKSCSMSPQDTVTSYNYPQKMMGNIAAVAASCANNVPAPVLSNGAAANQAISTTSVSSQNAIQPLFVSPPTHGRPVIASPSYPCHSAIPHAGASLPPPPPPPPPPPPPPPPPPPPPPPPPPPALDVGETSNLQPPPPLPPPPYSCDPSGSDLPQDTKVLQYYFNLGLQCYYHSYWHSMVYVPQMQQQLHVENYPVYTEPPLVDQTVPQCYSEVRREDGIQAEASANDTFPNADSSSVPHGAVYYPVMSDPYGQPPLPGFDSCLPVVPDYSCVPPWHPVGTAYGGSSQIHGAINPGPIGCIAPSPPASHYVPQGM
Method in brief: (§1)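 Lysate from HEK293T cells, 495 µg per sample in Tris/CHAPS/IGEPAL buffer with protease inhibitors, was treated for 3 h in triplicate with fragment at 200 µM or vehicle. Biotin-Ahx-Ub-VS was next added at 0.5 µM final for 1 h. The labelled DUBs were enriched with NeutrAvidin, digested with LysC and trypsin, and run by diaPASEF LC-MS/MS, with values given as average log2 fragment/vehicle ratios by unpaired t-test on global-median-normalised Spectronaut quantities of proteins with ≥2 unique peptides.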

ATXN3 = ATXN3 (UniProt P54252)
Chain of ATXN3 (P54252 whole entry): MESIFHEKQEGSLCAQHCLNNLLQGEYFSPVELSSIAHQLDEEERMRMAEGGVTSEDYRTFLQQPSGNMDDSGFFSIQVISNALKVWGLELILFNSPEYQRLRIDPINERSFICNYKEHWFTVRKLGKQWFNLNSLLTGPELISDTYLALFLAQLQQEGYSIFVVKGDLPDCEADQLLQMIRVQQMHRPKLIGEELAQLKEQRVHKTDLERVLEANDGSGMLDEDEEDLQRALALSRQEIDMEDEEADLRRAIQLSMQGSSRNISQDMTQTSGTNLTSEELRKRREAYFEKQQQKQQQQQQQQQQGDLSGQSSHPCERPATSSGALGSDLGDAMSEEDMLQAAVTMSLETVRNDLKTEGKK
Method in brief: as §1

BAP1 = biological target: T2, BAP1 (UniProt Q92560)
T2 sequence (whole entry): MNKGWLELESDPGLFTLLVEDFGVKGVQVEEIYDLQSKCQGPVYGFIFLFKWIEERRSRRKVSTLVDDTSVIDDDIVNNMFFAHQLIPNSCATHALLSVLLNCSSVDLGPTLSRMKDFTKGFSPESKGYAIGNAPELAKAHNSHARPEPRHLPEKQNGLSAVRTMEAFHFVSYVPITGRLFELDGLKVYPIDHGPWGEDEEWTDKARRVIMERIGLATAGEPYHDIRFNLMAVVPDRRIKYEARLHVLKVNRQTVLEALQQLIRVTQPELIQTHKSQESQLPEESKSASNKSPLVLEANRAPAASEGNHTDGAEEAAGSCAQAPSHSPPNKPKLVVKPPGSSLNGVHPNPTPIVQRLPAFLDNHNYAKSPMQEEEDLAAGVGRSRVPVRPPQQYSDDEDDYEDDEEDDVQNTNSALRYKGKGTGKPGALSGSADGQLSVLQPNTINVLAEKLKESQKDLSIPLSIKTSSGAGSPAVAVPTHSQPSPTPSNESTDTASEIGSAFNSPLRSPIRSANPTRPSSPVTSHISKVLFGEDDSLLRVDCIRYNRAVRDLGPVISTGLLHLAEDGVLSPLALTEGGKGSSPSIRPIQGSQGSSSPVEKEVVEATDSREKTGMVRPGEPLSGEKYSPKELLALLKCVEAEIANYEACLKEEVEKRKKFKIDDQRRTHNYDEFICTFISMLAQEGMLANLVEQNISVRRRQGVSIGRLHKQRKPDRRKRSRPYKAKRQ
Method in brief: as §1

EIF3F = EIF3F (UniProt O00303)
Chain of EIF3F (O00303 whole entry): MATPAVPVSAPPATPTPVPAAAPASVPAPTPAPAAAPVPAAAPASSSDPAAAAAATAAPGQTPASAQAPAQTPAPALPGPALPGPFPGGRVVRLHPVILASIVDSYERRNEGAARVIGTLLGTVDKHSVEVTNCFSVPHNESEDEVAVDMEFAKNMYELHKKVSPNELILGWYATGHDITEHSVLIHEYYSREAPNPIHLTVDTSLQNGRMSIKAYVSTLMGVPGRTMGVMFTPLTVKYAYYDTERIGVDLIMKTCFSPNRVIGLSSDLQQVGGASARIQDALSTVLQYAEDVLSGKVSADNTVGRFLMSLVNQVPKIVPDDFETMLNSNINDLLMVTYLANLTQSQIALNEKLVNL
Method in brief: as §1

EIF3H = EIF3H (UniProt O15372)
Chain of EIF3H (O15372 whole entry): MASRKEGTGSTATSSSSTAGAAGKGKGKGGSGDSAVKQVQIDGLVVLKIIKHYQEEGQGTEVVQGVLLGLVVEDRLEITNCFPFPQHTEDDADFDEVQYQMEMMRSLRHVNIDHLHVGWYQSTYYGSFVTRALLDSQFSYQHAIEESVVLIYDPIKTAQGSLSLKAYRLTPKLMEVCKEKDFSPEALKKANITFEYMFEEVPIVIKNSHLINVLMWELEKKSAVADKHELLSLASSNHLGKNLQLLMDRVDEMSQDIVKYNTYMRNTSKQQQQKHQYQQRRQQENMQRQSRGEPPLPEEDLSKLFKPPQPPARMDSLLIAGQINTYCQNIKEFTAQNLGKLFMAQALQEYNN
Method in brief: as §1

FAM105A = biological target: T3, FAM105A (UniProt Q9NUU6)
T3 sequence (whole entry): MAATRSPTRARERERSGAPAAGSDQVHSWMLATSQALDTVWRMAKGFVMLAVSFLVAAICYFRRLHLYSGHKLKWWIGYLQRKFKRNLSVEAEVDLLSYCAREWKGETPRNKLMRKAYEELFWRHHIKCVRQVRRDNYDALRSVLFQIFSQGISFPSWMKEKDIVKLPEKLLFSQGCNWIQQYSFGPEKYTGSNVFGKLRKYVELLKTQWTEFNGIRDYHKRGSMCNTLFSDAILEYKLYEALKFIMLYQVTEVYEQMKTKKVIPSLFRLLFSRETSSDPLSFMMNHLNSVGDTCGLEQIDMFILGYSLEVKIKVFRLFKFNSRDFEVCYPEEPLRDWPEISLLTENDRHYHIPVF
Method in brief: as §1

OTUB1 = OTUB1 (UniProt Q96FW1)
Chain of OTUB1 (Q96FW1 whole entry): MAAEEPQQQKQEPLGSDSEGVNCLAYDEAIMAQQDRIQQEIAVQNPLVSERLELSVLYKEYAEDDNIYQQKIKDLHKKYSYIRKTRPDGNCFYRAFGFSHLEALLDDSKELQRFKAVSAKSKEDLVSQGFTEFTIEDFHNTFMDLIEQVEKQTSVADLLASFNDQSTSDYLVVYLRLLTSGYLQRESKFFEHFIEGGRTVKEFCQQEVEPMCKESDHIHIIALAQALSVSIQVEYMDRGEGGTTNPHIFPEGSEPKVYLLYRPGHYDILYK
Method in brief: as §1

OTUD4 = biological target: T4, OTUD4 (UniProt Q01804)
T4 sequence (whole entry): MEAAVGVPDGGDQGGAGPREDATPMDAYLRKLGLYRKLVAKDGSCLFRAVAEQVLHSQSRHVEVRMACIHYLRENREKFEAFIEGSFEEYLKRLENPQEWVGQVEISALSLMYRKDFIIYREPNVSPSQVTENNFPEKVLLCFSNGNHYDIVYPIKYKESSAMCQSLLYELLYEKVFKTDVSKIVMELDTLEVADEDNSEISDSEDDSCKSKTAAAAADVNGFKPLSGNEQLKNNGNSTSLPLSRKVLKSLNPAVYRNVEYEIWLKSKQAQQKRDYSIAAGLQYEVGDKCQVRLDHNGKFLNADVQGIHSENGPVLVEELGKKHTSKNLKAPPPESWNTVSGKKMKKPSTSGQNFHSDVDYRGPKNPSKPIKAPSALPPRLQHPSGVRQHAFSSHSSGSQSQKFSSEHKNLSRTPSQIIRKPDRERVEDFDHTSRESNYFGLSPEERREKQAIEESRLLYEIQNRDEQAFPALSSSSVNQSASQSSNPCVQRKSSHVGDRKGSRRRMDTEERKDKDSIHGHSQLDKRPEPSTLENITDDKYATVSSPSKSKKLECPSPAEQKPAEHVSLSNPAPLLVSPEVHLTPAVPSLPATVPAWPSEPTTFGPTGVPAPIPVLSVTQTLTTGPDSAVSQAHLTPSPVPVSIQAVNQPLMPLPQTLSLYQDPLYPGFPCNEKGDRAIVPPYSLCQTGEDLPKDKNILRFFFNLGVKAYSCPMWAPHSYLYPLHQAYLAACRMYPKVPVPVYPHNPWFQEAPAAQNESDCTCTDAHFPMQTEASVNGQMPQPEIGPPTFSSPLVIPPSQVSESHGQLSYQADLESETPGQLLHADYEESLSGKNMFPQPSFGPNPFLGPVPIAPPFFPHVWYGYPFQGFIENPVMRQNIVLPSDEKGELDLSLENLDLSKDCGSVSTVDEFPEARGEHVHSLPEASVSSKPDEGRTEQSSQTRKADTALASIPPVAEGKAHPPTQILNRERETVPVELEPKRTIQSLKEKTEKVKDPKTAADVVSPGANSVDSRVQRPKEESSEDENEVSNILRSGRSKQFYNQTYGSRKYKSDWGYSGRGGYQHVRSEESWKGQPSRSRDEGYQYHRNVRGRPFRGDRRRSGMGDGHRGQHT
Method in brief: as §1

OTUD5 = biological target: T5, OTUD5 (UniProt Q96G74)
T5 sequence (whole entry): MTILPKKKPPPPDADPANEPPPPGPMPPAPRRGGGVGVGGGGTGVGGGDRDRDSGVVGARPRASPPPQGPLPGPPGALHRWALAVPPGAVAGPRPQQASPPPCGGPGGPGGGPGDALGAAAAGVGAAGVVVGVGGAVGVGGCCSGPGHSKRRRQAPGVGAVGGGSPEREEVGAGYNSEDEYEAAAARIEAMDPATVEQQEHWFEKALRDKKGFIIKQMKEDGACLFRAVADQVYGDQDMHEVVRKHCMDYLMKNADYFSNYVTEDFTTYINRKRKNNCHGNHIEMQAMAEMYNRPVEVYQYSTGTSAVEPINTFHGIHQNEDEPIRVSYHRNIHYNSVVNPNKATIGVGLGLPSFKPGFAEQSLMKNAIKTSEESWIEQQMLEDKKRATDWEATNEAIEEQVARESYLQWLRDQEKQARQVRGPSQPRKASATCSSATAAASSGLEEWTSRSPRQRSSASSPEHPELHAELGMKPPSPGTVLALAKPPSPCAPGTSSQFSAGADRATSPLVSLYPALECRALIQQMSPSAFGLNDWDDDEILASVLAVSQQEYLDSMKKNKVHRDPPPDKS
Method in brief: as §1

Measured: log2 ratio of Biotin-Ahx-Ub-VS probe labelling

O=C(CCl)NCCC1COCCO1 (centres undefined)
active: BAP1 -1.01
inactive: ALG13 -0.267 | ATXN3 -0.282 | EIF3F -0.44 | EIF3H 0.24 | FAM105A -0.278 | OTUB1 -0.233 | OTUD4 -0.214 | OTUD5 -0.165

— the supplement of paper PMC11732987, “Enantioselective OTUD7B fragment discovery through chemoproteomics screening and high-throughput optimisation” (Communications Chemistry, 2025)
